Sampled rows, rich in hits. Any-hit rate of the full collection: about 2.3%.
Nrf2 block = Nrf2 pathway inhibition; AID 504444; A549 ARE-Fluc reporter, luciferase luminescence, 18-24 h; 360,000 compounds, 2.1% hits; Potency, µM (series often up to 46 µM), for inactives: at the top dose activity change, negative = inhibition, most hits filed as inhibitors; note: potency is the fitted concentration of half-maximal effect; % is set by controls: 0 for no effect and ±100 for the full control effect; nearly all actives have a fitted effect of over 60% in size
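Cells were seeded and rested 2 h, then exposed to compounds for 18-24 h. CellTiter-Fluor was read first as a viability measure. BugLite was added 15 min before the final luminescent read of ARE-luciferase activity in A549 cells.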
A549 tox-1 = counter-screen for Nrf2 inhibitors: cytotoxicity in A549 cells; A549 ARE-Fluc cells, CellTiter-Fluor viability, 18-24 h; Potency, µM (highest dose often 46 µM), for the others: top-dose activity change, negative = cytotoxicity, hits mostly inhibitors; 390,000 compounds, 0.16% hits; note: potency is the fitted concentration of half-maximal effect; % is set by controls: 0 for no effect and ±100 for the full control effect
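A549 ARE_Fluc cells in 5% FBS OPTI-MEM were exposed to compounds in concentration-response for 18-24 h at 37 deg C. Viability was read by CellTiter-Fluor fluorescence (Ex 405/Em 525) after 30 min, before the luciferase read.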
Giardia killer = kills Giardia lamblia; Giardia lamblia trophozoite viability; activity change, % at 7.66 µM, hits read low; 340,000 compounds, 0.15% hits; in the data active = activity change below about -80%; inconclusive = between about -30% and that limit;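 note: parasites exposed to compound for two days anaerobically before the ATP read; % is set by controls: 0 for no effect and ±100 for the full control effect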
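Each well holds 100 Giardia trophozoites and compound. After two days (48 hrs) at 37 deg C in anaerobic conditions, ATP is quantified by luminescence.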
Nrf2 activator = activates Nrf2 signaling; AREc32 ARE-luciferase reporter (MCF7-derived line), luminescence, 24 h; Potency, µM (doses to about 46.1 µM), for inactives: at the highest dose activation, usual class: activators; 410,000 compounds, 0.31% hits; note: potency is the fitted concentration of half-maximal effect; % of control where 0% means no effect; nearly all actives have a fitted effect of over 65% in size
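Quantitative high-throughput format: AREc32 reporter cells, 1000 per well, received compound by pin transfer and were incubated 24 hr at 37 deg C, 5% CO2, before Steady-Glo luminescence detection.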
mIDH1 inhibitor = inhibitors of human mutant IDH1 R132H; Potency, µM (titrated, usually from 76.6 µM), without a hit: at the highest dose activity change, negative = inhibition, hits mostly inhibitors; 390,000 compounds, 0.093% hits; AID 602179; O75874; IDH1-R132H enzyme, NADPH consumption, diaphorase/resazurin fluorescence; note: potency is the fitted concentration of half-maximal effect; % is set by controls: 0 for no effect and ±100 for the full control effect; nearly all actives have a fitted effect of over 65% in size
Target sequence (O75874 whole entry R132H, stated change not applied): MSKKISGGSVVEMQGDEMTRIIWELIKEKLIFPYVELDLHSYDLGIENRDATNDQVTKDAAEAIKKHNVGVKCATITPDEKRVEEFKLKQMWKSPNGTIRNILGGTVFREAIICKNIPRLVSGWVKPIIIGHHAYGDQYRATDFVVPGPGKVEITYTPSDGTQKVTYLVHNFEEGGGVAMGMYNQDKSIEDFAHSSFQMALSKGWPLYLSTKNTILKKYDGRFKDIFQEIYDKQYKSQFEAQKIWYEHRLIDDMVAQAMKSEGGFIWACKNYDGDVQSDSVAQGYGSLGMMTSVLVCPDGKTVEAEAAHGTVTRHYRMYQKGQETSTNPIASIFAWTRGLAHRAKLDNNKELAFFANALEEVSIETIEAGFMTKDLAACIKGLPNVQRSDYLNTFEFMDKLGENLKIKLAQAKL
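IDH1-R132H (0.5 ug/mL dispensed) in pH 7.5 Tris buffer was preincubated 30 min with compound, then given a substrate mix of 0.016 mM NADPH and 2 mM alpha-KG for 80 min at room temperature; remaining NADPH was read by diaphorase/resazurin fluorescence.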
Apoferritin bind = candidate novel general anesthetic via apoferritin binding; P02791; apoferritin/1-aminoanthracene competitive binding, fluorescence; Potency, µM (doses to about 77.5 µM), for inactives: at the top dose activity change, negative = displacement, most hits filed as inhibitors; 350,000 compounds, 0.074% hits; AID 485281; note: potency is the fitted concentration of half-maximal effect; % is set by controls: 0 for no effect and ±100 for the full control effect; nearly all actives have a fitted effect of over 20% in size
Target sequence (P02791 2-175 limits assumed): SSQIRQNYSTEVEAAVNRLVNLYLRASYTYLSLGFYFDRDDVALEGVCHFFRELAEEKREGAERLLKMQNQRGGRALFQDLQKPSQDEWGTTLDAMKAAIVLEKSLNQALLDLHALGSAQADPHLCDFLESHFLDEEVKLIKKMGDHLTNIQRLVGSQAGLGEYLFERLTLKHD
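Apoferritin-based anesthetic binding model; compound displacement of fluorescent 1-AMA measured as endpoint fluorescence after 10 minutes at room temperature, scaled to free-ligand and complex controls.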
FLuc enzyme inh = firefly luciferase inhibition, Nrf2 hit validation; shares compounds with Nrf2 block; purified firefly luciferase, luminescence inhibition; Potency, µM (highest dose often 57.5 µM), for inactives: at the highest dose activity change, negative = inhibition, most hits filed as inhibitors; 1,400 compounds, 4% hits; AID 720522; note: potency is the fitted concentration of half-maximal effect; % is set by controls: 0 for no effect and ±100 for the full control effect; nearly all actives have a fitted effect of over 65% in size
A549 tox-2 = counter-screen for Nrf2 inhibitors: cytotoxicity in A549 ARE cells | A549 ARE-Fluc cells, cytotoxicity counterscreen | Potency, µM (highest dose often 46.1 µM), inactives show at the top dose activity change, negative = cytotoxicity, actives largely listed as inhibitors | 1,400 compounds, 2% hits | AID 720523 | shares compounds with Nrf2 block;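 note: potency is the fitted concentration of half-maximal effect; cells exposed to compounds for 18 to 24 hours; % is set by controls: 0 for no effect and ±100 for the full control effect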
ARE-Fluc inh = reduces Nrf2 ARE reporter signal in A549 cells | 1,400 compounds, 74% hits | shares compounds with Nrf2 block | Potency, µM (doses to about 46.1 µM), without a hit: at the highest dose activity change, negative = inhibition, most hits filed as inhibitors | A549 ARE-firefly luciferase reporter, luminescence; note: potency is the fitted concentration of half-maximal effect; % is set by controls: 0 for no effect and ±100 for the full control effect; nearly all actives have a fitted effect of over 65% in size
An asterisk follows results filed as active; ? = inconclusive; nt = no result shown; [ ] = another dose, or the depositor's remark. Unless noted, calls come from the whole dose curve; as a rule, active = well fitted curve in the direction sought with a large enough effect; inconclusive = small, poorly fitted or top-dose-only effect, or another doubt; inactive = no such curve, though single readings can be large; an effect the other way counts as inactive or inconclusive.

SMILES	Nrf2 block	A549 tox-1	Giardia killer	Nrf2 activator	mIDH1 inhibitor	Apoferritin bind	FLuc enzyme inh	A549 tox-2	ARE-Fluc inh
CCOc1ccccc1NC(=O)NCc1ccc2c(c1)CCN2C(=O)c1ccccc1	nt	-0.5%	nt	0.3%	8.0%	15.1%	nt	nt	nt
CC(C)N1CC=C(c2c[nH]c3ccccc23)CC1	1.64µM*	?	-4.5	3.0%	12.7%	-15.7%	-1.3%	-10.3%	nt
O=c1[nH]c(=O)n(C2CCCCC2)c(O)c1C1=Nc2ccccc2SC(c2ccc(Cl)cc2)C1 (configuration not stated)	1.8%	-4.1%	nt	3.7%	nt	?	nt	nt	nt
O=C1NC2C(=CC(O)C(O)C2O)c2cc3c(c(O)c21)OCO3 (configuration not stated)	0.259µM*	?	?	-2.2%	3.9%	nt	0.8%	?	nt
Cc1csc(NC(=O)C2CCCN(S(=O)(=O)c3ccc4c(c3)oc(=O)n4C)C2)n1 (configuration not stated)	?	-7.5%	9.8	0.7%	-5.4%	-13.0%	nt	nt	nt
COC(=O)[C@@H]1C[C@@]2(O)[C@@H](O)[C@@H](O)[C@@H](O)C[C@H]2N1Cc1cccnc1	nt	nt	nt	nt	nt	-6.5%	nt	nt	nt
Cc1c(CCNS(=O)(=O)c2ccccc2)sc2nc(-c3ccc(Cl)cc3)nn12	nt	-21.3%	nt	-1.3%	-8.1%	34.3%	nt	nt	nt
CCOc1ccccc1NC(=O)c1sc2nc3c(cc2c1N)CN(Cc1ccccc1)CC3	?	3.4%	nt	0.7%	0.0%	-6.5%	nt	nt	nt
CC(=O)O[C@H]1CC[C@]2(C=O)C3CC[C@]4(C)[C@@H](C5=CC(=O)OC5)CC[C@]4(O)C3CC[C@]2(O)C1 (some centres not stated)	0.259µM*	-25.2%	-13.8	nt	nt	6.4%	3.8%	?	0.366µM*
CCN1C[C@]2(COC)CC[C@H](OC)[C@@]34C5C[C@@H]6[C@@H](OC)C[C@@]7(OCO[C@@]7([C@@H](O)C23)[C@@H]14)C5[C@H]6OC (some centres not stated)	nt	nt	nt	nt	nt	1.3%	nt	nt	nt
CC1=CC(O)C(O)C2(C)C1CC1OC(=O)CC3C(C)C(O)C(=O)C2C13CO (configuration not stated)	2.06µM*	?	-5.0	-1.9%	0.0%	nt	3.4%	-28.9%	nt
O=C1NC2C(O)C(O)C(O)C(O)C2c2cc3c(c(O)c21)OCO3 (configuration not stated)	0.92µM*	1.16µM*	0.7	-2.3%	-5.2%	nt	2.9%	?	1.3µM*
CC(CN)CC(=O)O (configuration not stated)	nt	nt	nt	nt	nt	3.0%	nt	nt	nt
CC(C)(O)/C=C/C(=O)[C@](C)(O)C1[C@H](O)C[C@@]2(C)C3CC=C4C(C[C@H](O)[C@@H](O)C4(C)C)[C@]3(C)C(=O)C[C@]12C (some centres not stated)	0.411µM*	?	6.5	13.2%	5.4%	nt	0.6%	?	1.3µM*
CC(=O)c1ccc(N2CCN(S(=O)(=O)c3cc(-c4onc(C)c4C)ccc3C)CC2)cc1	9.2µM*	-0.7%	nt	0.6%	10.2%	-8.9%	2.1%	0.7%	6.51µM*

Bioassay records as filed in PubChem.
